# Data as given in PubChem BioAssay (NCATS).
# Inconclusive results are not listed. Where a call stands in place of a potency, no number is given. Active and inactive are the calls of the source. Unless noted, calls follow the shape of the dose curve; as a rule, active = well fitted curve in the direction sought with a large enough effect; inconclusive = small, poorly fitted or top-dose-only effect, or another doubt; inactive = no such curve, though single readings can be large; an effect the other way counts as inactive or inconclusive.
# What was measured:
# [1] = P-glycoprotein substrates identified in KB-3-1 adenocarcinoma cell line, qHTS therapeutic library screen (AID 1346986); also: nearly all actives have a fitted effect of over 60% in size;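 also: potency is read from the fitted curve at half-maximal effect; potency is for cytotoxicity meaning loss of cell viability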
# In short: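 KB-3-1 parental cells and P-gp-overexpressing KB-8-5-11 (colchicine omitted during assay) plated at 500 cells/well, dosed in dose-response, incubated 72 h at 37 degree C. CellTiter-Glo luminescence read; KB-8-5-11 also tested with tariquidar.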
# [2] = P-glycoprotein substrates identified in KB-8-5-11 adenocarcinoma cell line, qHTS therapeutic library screen (AID 1346987); also: nearly all actives have a fitted effect of over 65% in size; also: potency is read from the fitted curve at half-maximal effect
# In short: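 KB-8-5-11: colchicine-selected sub-line of KB-3-1 over-expressing P-gp; assay medium lacked colchicine. 72 h drug exposure at 37 degree C, CellTiter-Glo.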
# [3] = Primary qHTS for inhibitors of nuclear receptor binding SET domain protein 2 (NSD2) in an isogenic RCH-ACV NSD2 p.E1099K mutant (9B) (AID 1645876); also: nearly all actives have a fitted effect of over 70% in size; also: potency is read from the fitted curve at half-maximal effect
# [4] = target: Glutathione peroxidase 1 (Homo sapiens) (UniProt P07203); test: Primary qHTS Assay for Inhibitors of Recombinant Selenoprotein Glutathione Peroxidase 1 (GPX1) (AID 1845191); also: nearly all actives have a fitted effect of over 65% in size
# In short: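 Recombinant GPX1 (10 nM final) was preincubated with compound for 30 min at room temperature, then reacted with 1 mM GSH, 0.5 mM CHP, 0.5 mM NADPH and 100 nM glutathione reductase; NADPH fluorescence (340/450 nm) was read at 0 and 15 min.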
# [5] = system: Zika virus NS2B-NS3 protease; test: Primary screen GU AMC qHTS for Zika virus inhibitors (AID 1347154); also: nearly all actives have a fitted effect of over 70% in size; also: potency is read from the fitted curve at half-maximal effect
# In short: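 Unlinked Zika NS2B hydrophilic domain/NS3 protease domain noncovalent complex (25 nM final) in 10 mM Tris-HCl pH 8.0, 0.01% Tween 20, with AMC peptide substrate. Fluorescence (ex 340, em 450 nm) change over 15 min, room temperature; percent inhibition fitted to 4-parameter Hill equation.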
# [6] = Primary qHTS for inhibitors of nuclear receptor binding SET domain protein 2 (NSD2) in an RCH-ACV wild type WT cells (2C) (AID 1645877); also: nearly all actives have a fitted effect of over 70% in size; also: potency is read from the fitted curve at half-maximal effect
# [7] = target: Phospholipid hydroperoxide glutathione peroxidase GPX4 (Homo sapiens) (UniProt P36969); test: Primary qHTS Assay for Inhibitors of Recombinant Selenoprotein Glutathione Peroxidase 4 (GPX4) (AID 1845192); settings: outcome: dose series up to 50 µM unless noted; also: nearly all actives have a fitted effect of over 65% in size
# In short: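 GR-coupled readout: 100 nM GR, 1 mM GSH, 0.5 mM NADPH; NADPH fluorescence (ex 340/em 450 nm) read at t=0 and after 15 min RT. GPX4 200 nM, preincubated 30 min with compound; substrate 0.5 mM CHP.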
# [8] = qHTS drug screen for cell cycle checkpoint inhibitors in PARPi-resistant BRCA-mutant ovarian cancer cell lines. (AID 1963452; calls by dose curve); settings: PEO1/OlaR viability, CellTiter-Glo luminescence, 96 h, stronger effect = lower value
# In short: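 PEO1, PEO4 and PEO1/OlaR ovarian cancer cells, 600 per well, exposed 96 h at 37C to a dilution series. Viability read by CellTiter-Glo luminescence, normalized to DMSO and empty wells; activity summarized as Z-AUC.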
# [9] = target: Cytochrome P450 3A4 (Homo sapiens) (UniProt P08684); test: qHTS Assay for Inhibitors and Substrates of Cytochrome P450 3A4 (AID 884); also: potency is read from the fitted curve at half-maximal effect; nearly all actives have a fitted effect of over 50% in size
# In short: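 20 nM human CYP3A4 with 25 uM Luciferin-PPXE (at KM) in 200 mM KPO4, preincubated 10 min with compound; NADPH regeneration started a 60 min RT reaction. Luciferin detected by luminescence, normalized to 57 uM ketoconazole as full inhibition.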
# [10] = target: Cytochrome P450 3A4 (Homo sapiens) (UniProt P08684); test: qHTS Assay for Activators of Cytochrome P450 3A4 (AID 885); also: nearly all actives have a fitted effect of over 65% in size
# In short: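 20nM CYP3A4 + 25uM Luciferin-PPXE (=KM), 200mM KPO4; cpd 10 min RT; NADPH regen, 60 min RT; stop w/ detection buffer, 20 min; luminescence. Normalized to 57 uM ketoconazole.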
# [11] = Primary qHTS for small molecule stabilizers of the endoplasmic reticulum resident proteome: Secreted ER Calcium Modulated Protein (SERCaMP) assay (AID 1508630)
# In short: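 GLuc-SERCaMP-expressing SH-SY5Y cells, pretreated 16 h with compound, are challenged with thapsigargin to empty ER calcium stores; after 4 h, coelenterazine is added directly to the medium and luminescence is imaged.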
# [12] = target: Calcium and integrin-binding protein 1 (Homo sapiens) (UniProt Q99828); test: Primary qHTS for Identification of Calcium Integrin Binding Protein 1 (CIB1) Competitor (AID 1508620);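 also: GST tagged CIB1 binding a fluorescein labelled alphaIIb integrin peptide tracer; top concentration of the series differs between compounds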
# In short: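 Fluorescence polarization competition: CIB1-GST (1 uM final) preincubated with compound 15 min at room temperature, then FITC-labeled alphaIIb peptide (100 nM final) added for another 15 min. Polarization read at Ex 480/Em 540.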
# [13] = target: Catechol O-methyltransferase (Homo sapiens) (UniProt P21964); test: Confirmatory Screen for Target Class Profiling of Small Molecule Inhibitors of Methyltransferases (AID 1745852); settings: MTase-Glo luminescence, SAH detection, recombinant enzyme; measured here: COMT max response; stronger effect = lower value
# [14] = target: Guanidinoacetate N-methyltransferase (Homo sapiens) (UniProt Q14353); test: as above; settings: activity change, negative = inhibition: at 57.3 µM (top of the series) unless noted
# [15] = target: Nicotinamide N-methyltransferase (Homo sapiens) (UniProt P40261); test: as above; settings: MTase-Glo luminescence, SAH detection, recombinant enzyme; measured here: NNMT max response; stronger effect = lower value
# [16] = target: Phenylethanolamine N-methyltransferase (Homo sapiens) (UniProt P11086); test: as above; settings: MTase-Glo luminescence, SAH detection, recombinant enzyme; measured here: PNMT max response; stronger effect = lower value
# [17] = Counterscreen qHTS for small molecule stabilizers of the endoplasmic reticulum resident proteome: GLuc-NoTag assay (AID 1508627);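 also: SH-SY5Y cells given compound then 100 nM thapsigargin to empty ER calcium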
# In short: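 SH-SY5Y cells stably expressing constitutively secreted GLuc (no SERCaMP tag) were pre-incubated 5 h, treated with compound for 19 h, then 100 nM thapsigargin for 4 h at 37C; medium GLuc read by coelenterazine luminescence.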
# [18] = Confirmation and Secondary Assay for Modulators of Hemoglobin Beta Chain Splicing at IVS2 654 locus (AID 910);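 also: per-well total GFP intensity by laser scanning cytometry after 2-day treatment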
# In short: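 HeLa cells stably carrying EGFP interrupted by mutant beta-globin IVS2-654 intron (CMV-driven) were treated with compound for 2 days at 37C; corrected splicing was scored as total peak GFP intensity per well (488 nm excitation, 500-520 nm emission).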
# [19] = Confirmation and Secondary Assay for Modulators of Hemoglobin Beta Chain Splicing at IVS2 705 locus (AID 930);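 also: HeLa cells stably expressing the EGFP-705 splicing reporter; GFP fluorescence per well restored by corrected splicing of the IVS2-705 intron in EGFP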
# In short: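 Secondary splice-site specificity test uses HeLa expressing CMV-driven EGFP interrupted by IVS2-705; cells were treated 2 days at 37C with 500 nM antisense PNA as positive control.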
# [20] = qHTS Assay for Lipid Storage Modulators (AID 1519; calls by dose curve); settings: Drosophila S3 cells, BODIPY lipid droplet/cell ratio, laser cytometry, cells loaded with oleic acid
# In short: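 Cells seeded at 5,000 per well were treated with compounds over a concentration series and loaded with oleic acid (400 uM, as added). Lipid droplet fluorescence (488 nm excitation, 500-530 nm channel) was read by laser-scanning cytometry and normalized to 20 uM Triacsin C.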
# [21] = target: Ubiquitin carboxyl-terminal hydrolase 1 (Homo sapiens) (UniProt O94782); test: Inhibitors of USP1/UAF1: Pilot qHTS (AID 504865);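 also: rhodamine fluorescence freed from ubiquitin-rhodamine substrate followed over time; top concentration of the series differs between compounds; nearly all actives have a fitted effect of over 35% in size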
# In short: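 Kinetic fluorescence assay: 1nM USP1/UAF1, 15 min compound preincubation, then 150nM Ub-Rho; 480/540 nm.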
# Glutathione peroxidase 1 (Homo sapiens), sequence (P07203 whole entry, looked up): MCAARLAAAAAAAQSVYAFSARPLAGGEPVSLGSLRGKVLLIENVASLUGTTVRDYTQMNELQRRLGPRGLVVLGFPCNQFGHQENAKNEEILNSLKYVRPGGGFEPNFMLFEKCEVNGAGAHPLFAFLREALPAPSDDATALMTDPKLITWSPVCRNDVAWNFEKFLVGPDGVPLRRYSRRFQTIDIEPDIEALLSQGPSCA
# Cytochrome P450 3A4 (Homo sapiens), sequence (P08684 whole entry, looked up): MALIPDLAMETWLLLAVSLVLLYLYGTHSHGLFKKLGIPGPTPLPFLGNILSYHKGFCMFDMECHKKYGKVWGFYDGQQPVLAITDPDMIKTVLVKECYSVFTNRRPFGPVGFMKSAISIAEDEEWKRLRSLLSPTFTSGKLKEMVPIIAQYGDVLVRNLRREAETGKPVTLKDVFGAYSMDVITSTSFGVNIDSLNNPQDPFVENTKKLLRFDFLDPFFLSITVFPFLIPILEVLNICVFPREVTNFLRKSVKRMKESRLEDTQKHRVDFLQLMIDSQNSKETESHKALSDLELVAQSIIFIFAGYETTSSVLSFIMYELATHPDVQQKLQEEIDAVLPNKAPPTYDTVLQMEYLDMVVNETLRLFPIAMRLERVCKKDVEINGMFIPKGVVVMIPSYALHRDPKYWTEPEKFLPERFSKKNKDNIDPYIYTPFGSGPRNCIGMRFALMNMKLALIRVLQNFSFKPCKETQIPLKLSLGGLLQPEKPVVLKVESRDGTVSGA
# Calcium and integrin-binding protein 1 (Homo sapiens), sequence (Q99828 whole entry, looked up): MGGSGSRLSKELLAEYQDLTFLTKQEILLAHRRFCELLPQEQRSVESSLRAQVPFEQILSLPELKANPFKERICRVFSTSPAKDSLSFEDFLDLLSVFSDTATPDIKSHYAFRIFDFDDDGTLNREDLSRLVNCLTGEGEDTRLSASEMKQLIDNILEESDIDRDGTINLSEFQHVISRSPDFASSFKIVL
# Phospholipid hydroperoxide glutathione peroxidase GPX4 (Homo sapiens), sequence (P36969 whole entry, looked up): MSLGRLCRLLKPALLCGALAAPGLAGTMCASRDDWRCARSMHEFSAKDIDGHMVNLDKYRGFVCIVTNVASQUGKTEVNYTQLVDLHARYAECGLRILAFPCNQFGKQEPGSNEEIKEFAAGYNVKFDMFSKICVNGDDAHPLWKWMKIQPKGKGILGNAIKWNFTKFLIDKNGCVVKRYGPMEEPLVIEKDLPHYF
# Nicotinamide N-methyltransferase (Homo sapiens), sequence (P40261 whole entry, looked up): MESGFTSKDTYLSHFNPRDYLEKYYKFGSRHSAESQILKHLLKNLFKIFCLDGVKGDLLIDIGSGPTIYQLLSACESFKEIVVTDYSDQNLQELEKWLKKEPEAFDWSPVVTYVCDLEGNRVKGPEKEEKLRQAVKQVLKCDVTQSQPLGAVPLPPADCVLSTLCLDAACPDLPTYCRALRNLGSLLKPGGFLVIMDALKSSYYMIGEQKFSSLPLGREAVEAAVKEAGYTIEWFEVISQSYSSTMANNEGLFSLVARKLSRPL
# Phenylethanolamine N-methyltransferase (Homo sapiens), sequence (P11086 whole entry, looked up): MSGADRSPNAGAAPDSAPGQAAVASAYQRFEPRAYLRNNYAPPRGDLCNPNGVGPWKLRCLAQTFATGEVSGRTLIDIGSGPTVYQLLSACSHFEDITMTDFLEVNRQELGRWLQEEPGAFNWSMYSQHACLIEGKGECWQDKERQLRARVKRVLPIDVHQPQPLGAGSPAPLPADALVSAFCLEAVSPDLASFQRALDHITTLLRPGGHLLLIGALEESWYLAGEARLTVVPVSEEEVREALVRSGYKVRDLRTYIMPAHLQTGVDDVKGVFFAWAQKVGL
# Ubiquitin carboxyl-terminal hydrolase 1 (Homo sapiens), sequence (O94782 whole entry, looked up): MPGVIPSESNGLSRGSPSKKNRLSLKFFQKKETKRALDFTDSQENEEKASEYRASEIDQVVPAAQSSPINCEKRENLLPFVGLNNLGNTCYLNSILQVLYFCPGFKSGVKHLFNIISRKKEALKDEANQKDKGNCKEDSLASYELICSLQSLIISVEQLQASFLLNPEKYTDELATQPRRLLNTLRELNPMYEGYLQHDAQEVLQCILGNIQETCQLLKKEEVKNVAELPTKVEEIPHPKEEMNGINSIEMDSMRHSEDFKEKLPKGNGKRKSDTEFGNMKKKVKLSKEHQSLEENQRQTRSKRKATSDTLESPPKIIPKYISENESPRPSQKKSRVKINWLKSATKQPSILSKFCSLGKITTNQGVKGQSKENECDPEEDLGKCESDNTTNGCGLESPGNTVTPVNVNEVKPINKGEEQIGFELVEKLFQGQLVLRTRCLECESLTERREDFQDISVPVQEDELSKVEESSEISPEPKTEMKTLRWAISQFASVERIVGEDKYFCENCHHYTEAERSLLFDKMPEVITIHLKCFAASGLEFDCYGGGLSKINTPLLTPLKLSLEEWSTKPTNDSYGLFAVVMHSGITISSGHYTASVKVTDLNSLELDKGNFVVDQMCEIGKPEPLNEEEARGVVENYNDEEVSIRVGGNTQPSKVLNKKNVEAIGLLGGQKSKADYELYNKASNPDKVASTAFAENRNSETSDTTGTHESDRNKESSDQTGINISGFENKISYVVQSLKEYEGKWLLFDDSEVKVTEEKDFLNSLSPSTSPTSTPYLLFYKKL
# Catechol O-methyltransferase (Homo sapiens), sequence (P21964 whole entry, looked up): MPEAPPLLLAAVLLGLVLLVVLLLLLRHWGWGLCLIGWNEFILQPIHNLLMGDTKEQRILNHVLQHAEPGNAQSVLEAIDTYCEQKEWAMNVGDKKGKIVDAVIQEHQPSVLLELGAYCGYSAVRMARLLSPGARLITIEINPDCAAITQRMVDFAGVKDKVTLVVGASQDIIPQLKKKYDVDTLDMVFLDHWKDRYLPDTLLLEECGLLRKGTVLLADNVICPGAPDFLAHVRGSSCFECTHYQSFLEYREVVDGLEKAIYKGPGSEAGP
structure (smiles),measurement,setting,value
O=C(O)c1c[nH]c2c(ccc3ccccc32)c1=O,Potency,[1],inactive
same,Potency,[2],inactive
same,Potency,[3],inactive
same,Potency,[4],inactive
Cc1cc(F)c(Nc2ncnc3cc(OCc4ccccc4)ccc23)cc1O,Potency,[1],inactive
same,Potency,[5],inactive
same,Potency,[3],3.66 µM (active)
same,Potency,[6],3.26 µM (active)
same,Potency,[4],inactive
O=C(NCCc1c[nH]c2ccc(O)cc12)c1ccc2ccccc2c1O,Potency,[1],8.2 µM (active)
same,Potency,[4],inactive
CSC(Cc1ccc(Cl)cc1)C(=O)Nc1ccc(Cl)cc1C(=O)O (stereo not drawn),Potency,[1],inactive
same,Potency,[2],inactive
same,Potency,[3],inactive
same,Potency,[4],inactive
COC1(c2sc3c(N4CCOCC4)nc(-c4cnc(N)nc4)nc3c2C)COC1,Potency,[1],0.184 µM (active)
same,Potency,[2],0.184 µM (active)
same,Potency,[3],0.209 µM (active)
same,Potency,[6],0.186 µM (active)
same,Potency,[4],inactive
same,Potency,[7],inactive
same,Z-AUC,[8],-1.69 (inactive)
same,Z-AUC,[8]; measured here: PEO1 parental Z-AUC,-1.58
same,Z-AUC,[8]; measured here: PEO4 Z-AUC,-1.08
CC(C)OC(=O)OCOP(=O)(COC(C)Cn1cnc2c(N)ncnc21)OCOC(=O)OC(C)C (stereo not drawn),Potency,[1],inactive
same,Potency,[2],inactive
same,Potency,[6],inactive
Nc1ccn([C@H]2O[C@@H](CO)[C@H](O)[C@H]2O)c(=O)n1,Potency,[1],3.66 µM (active)
same,Potency,[3],0.0206 µM (active)
same,Potency,[6],0.0164 µM (active)
C=CC(=O)c1ccc2ccccc2c1,Potency,[9],25.1 µM (active)
same,Potency,[10],inactive
same,Potency,[2],inactive
same,Potency,[5],inactive
same,Potency,[11],inactive
same,Potency,[6],inactive
same,Potency,[4],inactive
CC(C)n1cc(-c2ccc(Oc3ccccc3)cc2)c2c(N)ncnc21,Potency,[2],9.2 µM (active)
same,outcome,[12],inactive
same,Potency,[3],1.64 µM (active)
same,Potency,[6],2.06 µM (active)
same,activity,[13],-15%
same,"activity change, negative = inhibition",[14],-8.59%
same,activity,[15],-34.7%
same,activity,[16],-60.7%
same,Potency,[4],inactive
O=c1[nH]ccc2c(S(=O)(=O)N3CCCNCC3)cccc12,Potency,[2],inactive
same,Potency,[5],26.7 µM (active)
same,Potency,[17],inactive
same,Potency,[3],inactive
same,Potency,[6],inactive
same,Potency,[4],inactive
COc1cc(O)c2c(=O)c(O)c(-c3ccc(O)c(O)c3)oc2c1,Potency,[10],inactive
same,outcome,[18],inactive
same,outcome,[19],inactive
same,"activity change, negative = inhibition",[20]; at 57.5 µM (top of the series),4.09% (inactive)
same,max response,[20]; measured here: cell count channel max response,-9.74%
same,max response,[20]; measured here: lipid channel max response,-5.25%
same,Potency,[21],inactive
same,Potency,[2],inactive
same,Potency,[3],10.3 µM (active)
same,Potency,[6],14.6 µM (active)
same,Potency,[4],inactive
